Hit rate of the full screen: of about 360,000 compounds, about 9,100 (2.5%) were called active. Roughly 4% stayed inconclusive and do not appear here. This excerpt belongs to a sample that is enriched for actives. Unmarked numbers belong to inactive results. No stated cut-off is given here; in the data, active means max response below about -50%; inconclusive means no clear call, values can overlap the other calls; inactive means above that.
On the % scale 0 is the no-effect control and ±100 the full control effect.

The target of this assay is D(3) dopamine receptor (Homo sapiens) (UniProt P35462). The assay can be described thus: qHTS of D3 Dopamine Receptor Antagonist: qHTS. Conditions: D3R cells, DiscoveRx beta-arrestin luminescence, antagonist mode; hits give low values. A digest of the protocol: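 Cells plated overnight at 1500 cells/well, then exposed to library compounds with dopamine controls for 90 minutes at 37 degrees C. DiscoveRx reagent added for 30–60 minutes at room temperature; luminescence read, quantitative HTS format.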
Chain of D(3) dopamine receptor (Homo sapiens) (P35462 whole entry, looked up): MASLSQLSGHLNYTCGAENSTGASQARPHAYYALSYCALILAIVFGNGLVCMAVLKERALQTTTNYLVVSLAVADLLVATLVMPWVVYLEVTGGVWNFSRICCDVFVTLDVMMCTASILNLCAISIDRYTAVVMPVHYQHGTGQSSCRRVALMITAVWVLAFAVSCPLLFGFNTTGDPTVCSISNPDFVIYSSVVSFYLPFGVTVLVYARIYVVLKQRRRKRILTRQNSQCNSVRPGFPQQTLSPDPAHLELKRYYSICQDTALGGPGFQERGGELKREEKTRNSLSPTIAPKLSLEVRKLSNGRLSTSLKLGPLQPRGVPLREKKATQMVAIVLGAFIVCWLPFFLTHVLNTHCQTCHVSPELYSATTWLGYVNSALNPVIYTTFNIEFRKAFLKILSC
Consider `NC(Cc1ccccc1)c1csc(Nc2cc(Oc3ccccc3)ncn2)n1` (centres undefined), for which the max response, negative = inhibition was 9.45%. Turning to `Cc1c(C(=O)NCc2ccc(C#N)cc2)sc(=O)n1Cc1ccc(C(=O)N(C)C)cc1`, the max response, negative = inhibition is 16.1%. In the case of `CC(=O)N/C(=C/c1ccc(OC(F)F)cc1)C(=O)O`, the max response, negative = inhibition is -58.1% (active).

As for `CC(=O)Nc1cc(-c2ccc(N3CCN(C)CC3)cc2)cn2c(-c3ccc(F)cc3)cnc12`, the max response, negative = inhibition is -13.9%. Next, `CN1CCN(S(=O)(=O)c2ccc(N3CCN(c4ccccc4O)CC3)c([N+](=O)[O-])c2)CC1`: -19.5%.

`Cc1nc2ccc(C(=O)N/N=C/c3ccc(O)cc3)cc2[nH]1`: the max response, negative = inhibition was -78.1% (active). With `CC(C)(C)c1ccc(C(=O)NNC(=O)Cc2ccccc2)cc1`, the max response, negative = inhibition is -17.8%. Next, `COCCN1CCN(C(=O)c2cc(COc3ccc(F)cc3Cl)on2)CC1`: -9.58%; `CCSC1=C(C#N)C(=O)n2c1cc1c2CCCC1`: -65.6% (active). Next, `CCOc1ccc(CCN2C(=O)c3cccnc3C2=O)cc1OCC`: -22%; `Cc1ccc(S(=O)(=O)N2CCC(=O)N([C@H](COCc3ccccc3)Cc3ccccc3)CC2)cc1`: -4.09%. Turning to `Cc1ccc(S(=O)(=O)N2C[C@@H](C)[C@]3(C2)[C@H](O)[C@H](OC(=O)NCc2ccccc2)C[C@H]2C(=O)N(c4ccccc4)C(=O)[C@H]23)cc1`, the max response, negative = inhibition was 18.6%. Next, `O=C(OCc1cn([C@@H]2C[C@H](c3ccc(Cl)cc3)N(Cc3cccs3)C[C@H]2O)nn1)c1ccccc1`: -15%; `CC(C)(C)S(=O)N1Cc2cc(C(=O)NCCCN3CCOCC3)nc(-c3cccc(-c4cc5ccccc5o4)c3)c2[C@H]1CCO` (some centres undefined): 9.3%. Next, `O=S(=O)(c1cccc(C(F)(F)F)c1)N1c2ccccc2-n2cccc2C1c1cccnc1` (centres undefined): 9.86%; `O=C(CN1CCN(C(=O)c2ccco2)CC1)Nc1ccc2c(c1)OCO2`: -5.37%. On to `OCCC1CN(Cc2ccc(Oc3ncccn3)cc2)CCN1CCc1ccccc1` (centres undefined), for which the max response, negative = inhibition was -10.3%. For `CCOC(=O)CNC(=O)CSc1nnc(COc2ccc(Cl)cc2)n1CC`, the max response, negative = inhibition was -55.4% (active).

Consider `COc1ccc(CC(N)c2csc(NC(=O)NC(c3ccccc3)c3ccccc3)n2)cc1` (centres undefined), for which the max response, negative = inhibition is -20.6%. Next, `Cc1cccc(C)c1NC(=O)CSc1nc2c([nH]1)c(=O)n(C)c(=O)n2C`: -7.1%.

For `COc1ccc(C(CNC(=O)c2ccc(S(=O)(=O)Nc3ccccc3C)cc2)N2CCOCC2)cc1` (centres undefined), the max response, negative = inhibition was -0.45%. Next, `CCOC(=O)C1CCCN(C(=O)c2cc(-c3cccs3)oc2C)CC1` (centres undefined): 11%; `Cc1cc2c(cc1C)N1C(=O)c3cc4ccccc4cc3NC(=O)C1C(=O)N2` (centres undefined): 0%; `O=C(Nc1ccccc1)O/N=C1/CCCc2occc21`: -1.95%.

(Values after PubChem BioAssay AID652054 (National Center for Advancing Translational Sciences (NCATS), 2013).)
